Laboratory results reported in PubChem BioAssay AID504834 (National Center for Advancing Translational Sciences (NCATS), 2011).
Hit rate of the full screen: of about 320,000 compounds, about 22,000 (6.9%) were called active. About 27% were inconclusive and are not listed. Shown is part of a subset that was picked to be rich in actives. Unmarked numbers belong to inactive results. The call rests on the fitted dose curve; in most records, active means well fitted inhibition curve with a large enough effect; inconclusive means small, poorly fitted or top-dose-only effect, or another doubt; inactive means no such curve, though single readings can be large or run the other way.

test: Primary qHTS for delayed death inhibitors of the malarial parasite plastid, 96 hour incubation; settings: P. falciparum luciferase reporter growth; series mostly up to 28.7 µM; activity change, negative = inhibition: at the top concentration
Outline: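 Cell-based qHTS: luciferase-tagged P. falciparum in erythrocytes (2% hematocrit, 0.05% parasitemia final) incubated with compounds for 96 hours, 37 C, 5% CO2; luciferase detection reagent then added and luminescence measured.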
On the % scale 0 is the no-effect control and ±100 the full control effect; potency means the concentration at half of the fitted maximal effect.

Compound	activity change, negative = inhibition [%]	Potency
CC1CCCCN1C(=O)CCS(=O)(=O)Cc1ccccc1 (centres undefined)	0	–
CCOc1cccc(-c2nn3c(-c4ccccn4)nnc3s2)c1	–	8.28 µM (active)
COc1ccc(NC(=O)N2CCCC(C(=O)Nc3ccccc3OC)C2)cc1 (centres undefined)	-1.69	–
CCC(C)C(NC(=O)C1CCC(=O)N1C(=O)OCc1ccccc1)C(=O)NC(C(=O)N1CCCC1C(N)=O)C(C)CC (centres undefined)	2.57	–
CC(C)CC(CCc1ccccc1)OS(N)(=O)=O (centres undefined)	30.1	–
CC1(OC(=O)CCc2ccccc2)C(=O)C=C2C=C(c3ccc(C#N)cc3)N(CCc3ccccn3)C=C2C1=O (centres undefined)	–	13.1 µM (active)
Cc1cccc(OCC(=O)Nc2ccc(NC(=O)c3ccco3)c(C)c2)c1	5.79	–
Cc1ccc(-n2ncc3c2CC(C)(C)CC3NC(=O)Cc2c(C)noc2C)cc1 (centres undefined)	0	–
O=C(O)c1cc(S(=O)(=O)N(Cc2ccccc2)c2cccc(C(F)(F)F)c2)ccc1Cl	-25.6	–
COc1ccccc1CN1CCN(Cc2cc(OC)c(OC)cc2OC)CC1	-11.7	–
O=C(NCCCc1ccccc1)C1CCC(CNc2c(N3CCCCC3)c(=O)c2=O)CC1 (centres undefined)	-25.3	–
CCN(CC)S(=O)(=O)c1ccc(NC(=O)c2cnc(C)cn2)cc1	-28.2	–
COc1ccc(NC(=O)CC2C(=O)NC3CCCCC3N2C(=O)c2ccc(F)cc2)cc1 (centres undefined)	-0.568	–
COc1ccc(/C=N/NC(=O)C2CC2)c(OC)c1OC	103	–
O=C(CCC1CCCC1)N=C1SC2CS(=O)(=O)CC2N1Cc1ccccc1 (centres undefined)	37.1	–
COc1ccc(S(=O)(=O)NC(C)c2ccccc2)cc1C(=O)N1CCCCC1 (centres undefined)	25.7	–
CCOc1ccc(N(CC(=O)NCC2CCCO2)S(=O)(=O)c2ccc(C)cc2)cc1 (centres undefined)	17.6	–
Cc1ccc(NC(=O)c2nc[nH]c2C(=O)N[C@@H](CCCCNC(=O)OC(C)(C)C)C(=O)OC(C)(C)C)cc1	–	11.7 µM (active)
COc1cc([C@H](Cc2ccccc2)NC(C)=O)oc(=O)c1	–	2.94 µM (active)
CC(C)CN(C(=O)c1cccc(S(=O)(=O)N2CCCCC2)c1)C1CCS(=O)(=O)C1 (centres undefined)	24.2	–
Cn1c(NC(=O)c2ccccc2)nc2ccccc21	-49.6	–
CC(C)(C)c1ccc(NC(=O)COC(=O)CCc2nc3ccccc3c(=O)[nH]2)cc1	20.8	–

Compound	activity change, negative = inhibition [%]	Potency
COc1cccc2sc(NNC(=O)c3nc4ccccc4s3)nc12	–	9.28 µM (active)
COc1ccc(Cl)cc1NS(=O)(=O)c1cccc(C(=O)NCC2CCCO2)c1 (centres undefined)	0.0416	–
COC(=O)c1cccc(NS(C)(=O)=O)c1	1.35	–
CC(Sc1nncs1)C(=O)NCc1ccc2c(c1)OCO2 (centres undefined)	–	13.1 µM (active)
Cc1ccccc1-n1c(SCC(=O)NCc2cccs2)nnc1-c1ccncc1	9.17	–
O=C(NC(Cc1ccccc1)C(=O)O)/C(=C\c1ccccc1)NC(=O)c1ccco1 (centres undefined)	110	–
CCOC(=O)c1c(NC(=O)Cn2nc(C(F)(F)F)cc2C)sc2c1CCC2	31.5	–
COc1ccccc1Cn1c(=S)[nH]c2cc(C(=O)N3CCN(C)CC3)ccc2c1=O	0	–
COc1cccc(Cn2cnc3c([N+](=O)[O-])c(C)c(C)cc32)c1	-13.7	–
O=C(Cc1cccs1)Nc1cccc(-c2nc3ccccc3[nH]2)c1	-7.98	–
COC(=O)COc1ccc2c(=O)c(Oc3ccccc3Br)coc2c1	0.781	–
CC(NC(=O)c1ccccc1F)c1cccc2ccccc12 (centres undefined)	43	–
CCCn1nc(C(=O)N2CCCc3ccccc32)c2ccccc2c1=O	-23.3	–
NC(=O)C1CCN(C(=O)/C(=C/c2ccco2)NC(=O)c2ccccc2)CC1	-2.21	–
CCOc1cc(C(=O)O)ccc1OCCOc1ccccc1	10.2	–
Cc1ccc(S(=O)(=O)NC(=O)COc2ccccc2C)cc1	23.8	–
NC1=NN(c2cccc(C(=O)O)c2)C(=O)C1	–	13.1 µM (active)
CSc1ccc(-c2c(C#N)c(N)nc3c2c(C)nn3-c2ccccc2)cc1	–	2.08 µM (active)
Cc1ccc(-n2c(C)cc(/C=C(\C#N)C(=O)NCC3CCCO3)c2C)cc1 (centres undefined)	–	5.86 µM (active)
Cc1cccn2c(=O)c3cc(C#N)c(=O)n(CCCN4CCOCC4)c3nc12	–	2.62 µM (active)
NC(=O)CN1CCCC1c1ccc2c(c1)OCCO2 (centres undefined)	37.4	–
Cc1ccc(S(=O)(=O)N2CCC(Oc3ccc(-n4cnnn4)cc3)CC2)cc1	76.6	–

Compound	activity change, negative = inhibition [%]	Potency
CCOc1ccc(S(=O)(=O)Nc2ccc(C(=O)NCCCN3CCCC3=O)cc2)cc1	-11.4	–
CC(C)Oc1ccc(S(=O)(=O)N2CCOCC2)cc1NC(=O)C1CCCC1	–	11.7 µM (active)
CCOC(=O)C1=C(C)NC(=S)NC1c1cccs1 (centres undefined)	16.8	–
CC(OC(=O)C1CC(=O)N(Cc2ccccc2)C1)C(=O)Nc1ccccc1[N+](=O)[O-] (centres undefined)	49.9	–
COc1ccc(CNc2nc3c(c(=O)[nH]c(=O)n3C)n2Cc2ccccc2)cc1	12.3	–
CC/C(=N\NC(=O)c1c(C)nc2ccccn12)c1ccc(Cl)cc1	-7.35	–
FCOC(C(F)(F)F)C(F)(F)F	117	–
CC(C)c1ccc(OCC(O)CN2CCN(c3ccccn3)CC2)cc1 (centres undefined)	399	–
Cc1ccc(N2C(=O)C3C4C=CC(CC4)C3C2=O)cc1Br (centres undefined)	39.1	–
Cc1nnc2n1N=C(c1ccccc1)CS2	22	–
Cc1cc(OCCN2CCCC2)ccc1C(C)C	-17.9	–
CCOC(=O)CSc1nc2sc3c(c2c(=O)[nH]1)CC(C)(C)OC3	8.53	–
Cn1c(CCC(=O)Nc2ccccc2F)nnc1SCC(=O)Nc1ccccc1Cl	-47.3	–
O=C(NCCCn1ccnc1)c1ccccc1F	-19.5	–
CCN(CC(=O)Nc1ccccc1OC)C(=O)CC1CC2CCC1C2 (centres undefined)	-22	–
Oc1ccc(/C=N/Nc2nc(-c3ccccc3F)nc3ccccc23)c(O)c1	–	11.7 µM (active)
COc1ccc(C2CC(c3ccc(Cl)cc3Cl)Nc3nc(N)nn32)cc1OC (centres undefined)	1.9	–
CCC(C)CCN1CCN=C1N(C)C (centres undefined)	51.7	–
CC1(C)C2CCC1(CS(=O)(=O)NCCc1c[nH]c3ccccc13)C(=O)C2 (centres undefined)	-23.1	–
O=C(NCCCN1CCOCC1)c1ccccc1NS(=O)(=O)c1ccc(Br)cc1	-14.4	–
